According to PubChem BioAssay AID1159580 (chemical genetic matrix, 2015):
Out of some 5,500 compounds screened, about 2,000 (36%) were called active. Roughly 18% stayed inconclusive and do not appear here. No stated cut-off is given here; in the data, active means normalized growth mostly below about 0.91 (no sharp cut-off); inconclusive means no clear call, values can overlap the other calls; inactive means mostly above about 0.92. The list shows a part of the results.

Test: chemical genetic growth profiling, strain panel (AID 1159580);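 further: tested at 20 µM; growth read once vehicle control cultures reached saturation at 30 °C; 1 = growth at the plate median or of vehicle wells; lower values mean less growth of the strain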
Conditions: growth OD

Measured: normalized growth

COS(C)(=O)=O
inactive: S. cerevisiae deletion strains, locus YJR075W, strain HOC1, hits give low values 1.01 | S. cerevisiae deletion strains, locus YKL009W, strain mrt4, hits give low values 1.03 | S. cerevisiae deletion strains, locus YKL068W, hits give low values 1.01 | S. cerevisiae deletion strains, locus YKL085W, strain MDH1 (second series), hits give low values 1.02 | S. cerevisiae deletion strains, locus YKL085W, strain MDH1, hits give low values 1.02 | S. cerevisiae deletion strains, locus YKL160W, strain elf1, hits give low values 1 | S. cerevisiae deletion strains, locus YKL190W, strain CNB1, hits give low values 1 | S. cerevisiae deletion strains, locus YKR001C, strain vps1, hits give low values 1.01 | S. cerevisiae deletion strains, locus YKR026C, strain gcn3, hits give low values 0.996 | S. cerevisiae deletion strains, locus YKR091W, strain srl3, hits give low values 0.993 | S. cerevisiae deletion strains, locus YLL001W, strain dnm1, hits give low values 0.996 | S. cerevisiae deletion strains, locus YLL026W, hits give low values 0.996 | S. cerevisiae deletion strains, locus YLL041C, strain sdh2, hits give low values 1 | S. cerevisiae deletion strains, locus YLR027C, strain aat2, hits give low values 0.97 | S. cerevisiae deletion strains, locus YLR039C, strain RIC1, hits give low values 1.07 | S. cerevisiae deletion strains, locus YLR058C, strain SHM2, hits give low values 1.01 | S. cerevisiae deletion strains, locus YLR102C, strain apc9, hits give low values 1.01 | S. cerevisiae deletion strains, locus YLR113W, strain HOG1, hits give low values 0.983 | S. cerevisiae deletion strains, locus YLR221C, strain rsa3, hits give low values 0.961 | S. cerevisiae deletion strains, locus YLR258W, strain gsy2, hits give low values 1.03 | S. cerevisiae deletion strains, locus YLR262C, strain YPT6 (second series), hits give low values 0.997 | S. cerevisiae deletion strains, locus YLR262C, strain YPT6, hits give low values 1.06 | S. cerevisiae deletion strains, locus YLR268W, strain sec22, hits give low values 0.973 | S. cerevisiae deletion strains, locus YLR320W, strain mms22, hits give low values 0.954 | S. cerevisiae deletion strains, locus YLR330W, strain CHS5, hits give low values 1.01 | S. cerevisiae deletion strains, locus YLR342W, strain FKS1 (second series), hits give low values 1.08 | S. cerevisiae deletion strains, locus YLR342W, strain FKS1, hits give low values 0.992 | S. cerevisiae deletion strains, locus YLR357W, strain rsc2, hits give low values 0.935 | S. cerevisiae deletion strains, locus YLR370C, strain arc18, hits give low values 1 | S. cerevisiae deletion strains, locus YLR371W, strain rom2, hits give low values 1.02 | S. cerevisiae deletion strains, locus YLR384C, strain iki3, hits give low values 0.982 | S. cerevisiae deletion strains, locus YLR418C, strain cdc73, hits give low values 0.95 | S. cerevisiae deletion strains, locus YML016C, strain PPZ1, hits give low values 1 | S. cerevisiae deletion strains, locus YML032C, strain rad52, hits give low values 1.03 | S. cerevisiae deletion strains, locus YML120C, strain ndi1, hits give low values 1 | S. cerevisiae deletion strains, locus YML124C, strain tub3, hits give low values 1.01 | S. cerevisiae deletion strains, locus YMR058W, strain fet3, hits give low values 1.02 | S. cerevisiae deletion strains, locus YMR078C, strain ctf18, hits give low values 1.02 | S. cerevisiae deletion strains, locus YMR125W, strain sto1, hits give low values 0.992 | S. cerevisiae deletion strains, locus YMR129W, hits give low values 0.997 | S. cerevisiae deletion strains, locus YMR205C, strain PFK2, hits give low values 1 | S. cerevisiae deletion strains, locus YMR223W, strain ubp8, hits give low values 1.05 | S. cerevisiae deletion strains, locus YMR231W, strain pep5, hits give low values 0.985 | S. cerevisiae deletion strains, locus YMR263W, strain SAP30, hits give low values 0.995 | S. cerevisiae deletion strains, locus YMR307W, strain GAS1, hits give low values 1.05 | S. cerevisiae deletion strains, locus YNL067W, strain RPL9B, hits give low values 1 | S. cerevisiae deletion strains, locus YNL071W, strain lat1, hits give low values 1 | S. cerevisiae deletion strains, locus YNL128W, strain TEP1, hits give low values 0.987 | S. cerevisiae deletion strains, locus YNL153C, strain GIM3, hits give low values 0.976 | S. cerevisiae deletion strains, locus YNL183C, strain NPR1, hits give low values 1 | S. cerevisiae deletion strains, locus YNL209W, strain ssb2, hits give low values 1.01 | S. cerevisiae deletion strains, locus YNL233W, strain BNI4, hits give low values 0.99 | S. cerevisiae deletion strains, locus YNL248C, strain rpa49, hits give low values 0.998 | S. cerevisiae deletion strains, locus YNL250W, strain rad50, hits give low values 1.02 | S. cerevisiae deletion strains, locus YNL271C, strain bni1, hits give low values 1.02 | S. cerevisiae deletion strains, locus YNL298W, strain CLA4, hits give low values 1.02 | S. cerevisiae deletion strains, locus YNL307C, strain MCK1, hits give low values 1.03 | S. cerevisiae deletion strains, locus YNL322C, strain KRE1 (second series), hits give low values 0.976 | S. cerevisiae deletion strains, locus YNL322C, strain KRE1, hits give low values 1.01 | S. cerevisiae deletion strains, locus YNR049C, strain mso1, hits give low values 0.995 | S. cerevisiae deletion strains, locus YNR052C, strain pop2, hits give low values 1.03 | S. cerevisiae deletion strains, locus YOL006C, strain TOP1, hits give low values 1.03 | S. cerevisiae deletion strains, locus YOL012C, strain htz1 0.976 | S. cerevisiae deletion strains, locus YOL147C, strain pex11, hits give low values 1.01 | S. cerevisiae deletion strains, locus YOR001W, strain rrp6, hits give low values 0.942 | S. cerevisiae deletion strains, locus YOR061W, strain CKA2, hits give low values 1 | S. cerevisiae deletion strains, locus YOR069W, strain VPS5, hits give low values 1.01 | S. cerevisiae deletion strains, locus YOR070C, strain gyp1, hits give low values 0.989 | S. cerevisiae deletion strains, locus YOR080W, strain dia2, hits give low values 0.986 | S. cerevisiae deletion strains, locus YOR083W, strain WHI5, hits give low values 1.01 | S. cerevisiae deletion strains, locus YOR106W, strain vam3, hits give low values 1.03 | S. cerevisiae deletion strains, locus YOR136W, strain idh2, hits give low values 1.01 | S. cerevisiae deletion strains, locus YOR144C, strain elg1, hits give low values 1 | S. cerevisiae deletion strains, locus YOR184W, strain ser1, hits give low values 1.05 | S. cerevisiae deletion strains, locus YOR231W, strain MKK1, hits give low values 0.987 | S. cerevisiae deletion strains, locus YOR265W, strain rbl2, hits give low values 0.999 | S. cerevisiae deletion strains, locus YOR270C, strain vph1, hits give low values 0.981 | S. cerevisiae deletion strains, locus YOR290C, strain snf2, hits give low values 0.995 | S. cerevisiae deletion strains, locus YOR316C, strain cot1, hits give low values 1.02 | S. cerevisiae deletion strains, locus YPL051W, strain arl3, hits give low values 1.02 | S. cerevisiae deletion strains, locus YPL055C, strain LGE1, hits give low values 0.968 | S. cerevisiae deletion strains, locus YPL078C, strain atp4, hits give low values 1.01 | S. cerevisiae deletion strains, locus YPL106C, strain sse1, hits give low values 0.99 | S. cerevisiae deletion strains, locus YPL240C, strain hsp82, hits give low values 0.995 | S. cerevisiae deletion strains, locus YPL241C, strain CIN2, hits give low values 1 | S. cerevisiae deletion strains, locus YPL256C, strain CLN2, hits give low values 0.99 | S. cerevisiae deletion strains, locus YPR119W, strain clb2, hits give low values 1 | S. cerevisiae deletion strains, locus YPR141C, strain kar3, hits give low values 1.02 | S. cerevisiae deletion strains, locus YPR163C, strain tif3, hits give low values 1 | S. cerevisiae deletion strains, locus YPR167C, strain met16, hits give low values 1.01 | S. cerevisiae deletion strains, strain wtn01, hits give low values 0.981 | S. cerevisiae strains, strain wild type, hits give low values 1.01
